# Bioassay records: PubChem BioAssay, National Center for Advancing Translational Sciences (NCATS)
# This is a sample that favours compounds with a hit; in the whole collection about 9.2% have one here.
# ELG1 genotox – qHTS screen for small molecules that induce genotoxicity in human embryonic kidney (HEK293T) cells expressing luciferase-tagged ELG1 | HEK293T ELG1-luciferase reporter, luminescence, 16 h | Potency, µM (doses to about 46 µM), hits mostly activators | 1.3% of 330,000 active | AID 504466, 2011; further: nearly all actives have a fitted effect of over 60% in size
#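 Screening used a luciferase reporter fused to human ELG1 in HEK293T cells. Luminescence was read on a CCD plate imager after 16 hr exposure and 30 min ONE-Glo incubation.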
# NPC1 promoter act – qHTS Assay for NPC1 Promoter Activators. Huh7 NPC1 promoter luciferase reporter, 24 h. Potency, µM (doses to about 9.22 µM), hits mostly activators. 2.4% of 320,000 active. AID 485313, 2010; further: nearly all actives have a fitted effect of over 60% in size
#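 Luminescence from an NPC1 promoter-driven luciferase reporter in stably transfected Huh7 cells was measured after 24 h compound treatment at 37 °C, followed by 10 min ambient incubation with luciferase detection reagent.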
# FLuc counter – qHTS profiling assay for firefly luciferase inhibitor/activator using purifed enzyme and Km concentrations of substrates (counterscreen for miR-21 project); purified FLuc, Km substrates, luminescence inhibition; Luciferin 4-monooxygenase (Photinus pyralis), P08659; 6.9% of 360,000 active; Potency, µM (titrated, usually from 57.5 µM), usual class: inhibitors; further: nearly all actives have a fitted effect of over 55% in size
# Target sequence (P08659 whole entry, looked up): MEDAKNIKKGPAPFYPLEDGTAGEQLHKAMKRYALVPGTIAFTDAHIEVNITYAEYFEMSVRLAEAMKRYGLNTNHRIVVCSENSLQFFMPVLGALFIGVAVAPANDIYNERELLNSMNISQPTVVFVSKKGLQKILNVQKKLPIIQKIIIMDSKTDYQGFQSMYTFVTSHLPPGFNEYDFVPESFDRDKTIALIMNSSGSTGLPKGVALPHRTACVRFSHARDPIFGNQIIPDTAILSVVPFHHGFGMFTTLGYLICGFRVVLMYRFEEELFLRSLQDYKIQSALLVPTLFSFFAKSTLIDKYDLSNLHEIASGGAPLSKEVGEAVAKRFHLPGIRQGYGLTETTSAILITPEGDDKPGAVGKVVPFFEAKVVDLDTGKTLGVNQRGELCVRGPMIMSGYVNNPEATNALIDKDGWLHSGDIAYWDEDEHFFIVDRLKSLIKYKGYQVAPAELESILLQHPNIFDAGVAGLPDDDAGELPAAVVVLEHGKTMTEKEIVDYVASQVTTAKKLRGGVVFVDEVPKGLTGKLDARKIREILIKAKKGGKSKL
#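 Purified P. pyralis luciferase (10nM final) with 10uM D-luciferin and 10uM ATP (Km levels) in 50mM Tris acetate pH 7.5, 10mM Mg acetate, 0.01% Tween-20, 0.05% BSA; qHTS 6-point titration, ~60 µM downward; luminescence read.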
# ELG1 DNA repair – qHTS screen for small molecules that inhibit ELG1-dependent DNA repair in human embryonic kidney (HEK293T) cells expressing luciferase-tagged ELG1; 2.3% of 330,000 active; Potency, µM (series often up to 46.1 µM), hits mostly inhibitors; HEK293T ELG1-luciferase reporter, luminescence, 16 h; DNA damage induced by 5-fluorouridine; further: nearly all actives have a fitted effect of over 55% in size
#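 Quantitative HTS, concentration-response format. 2,000 cells/well co-treated with 5-fluorouridine and compound, 16 hr in 5% CO2 at 37 °C; ONE-Glo luminescence read after 30 min.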
# Rab9 promoter act – qHTS Assay for Rab9 Promoter Activators; 2.8% of 320,000 active; Potency, µM (doses to about 9.22 µM), most hits filed as activators; Huh7 Rab9 promoter-luciferase reporter, luminescence, 24 h; further: nearly all actives have a fitted effect of over 60% in size
#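 Rab9 promoter-driven luciferase in stably transfected Huh7 cells; 1500 cells/well rested 2 h, exposed to compound in DMSO for 24 h at 37 °C, 5% CO2. Luminescence read 10 min after adding luciferase reagent at ambient temperature.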
# SMN2 splice up – qHTS Assay for Enhancers of SMN2 Splice Variant Expression | HEK293 SMN2-luciferase splicing reporter, luminescence, 30-36 h | Potency, µM (series often up to 46.1 µM), most hits filed as activators | 2.8% of 210,000 active; further: nearly all actives have a fitted effect of over 55% in size
#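 HEK293 cells carry an SMN2 […]–luciferase reporter in which exon 7 inclusion puts luciferase in frame. Cells were plated 10-12 h before compound addition, then incubated 30-36 h at 37C. ONE-Glo luminescence was read; sodium butyrate at 4.5 mM final served as control.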
# Hits are given with their value; 0 = inactive; ? = inconclusive; - = not tested or not shown; [ ] = another dose, or the depositor's remark. The call rests on the fitted dose curve; in most records, active means well fitted curve in the direction sought with a large enough effect; inconclusive means small, poorly fitted or top-dose-only effect, or another doubt; inactive means no such curve, though single readings can be large; an effect the other way counts as inactive or inconclusive.
SMILES,ELG1 genotox,NPC1 promoter act,FLuc counter,ELG1 DNA repair,Rab9 promoter act,SMN2 splice up
Fc1ccc(-n2nnc(-c3ccccc3Cl)n2)cc1,0,0,0,0,0,-
COc1ccc(/C=C(/CC(=O)Nc2ccccc2)c2nc3ccccc3s2)cc1,0,0,21µM,?,0,0
Cc1ccccc1Nc1oc(-c2ccccc2)nc1CCc1ccccc1,-,-,-,-,-,0
COc1ccccc1C(=O)Nc1ccc(OCc2cc(=O)n3ccsc3n2)cc1,-,-,0,-,-,0
CCOC(=O)c1sc2nc3c(SCC(=O)O)cc(C(=O)c4cc(F)ccc4O)cn3c(=O)c2c1C,0,0,8.49µM,0,0,0
COc1cc(-c2cc(C(=O)Nc3ccncc3)c3ccccc3n2)cc(OC)c1OC,0,0,0,6.5µM,0,-
N#Cc1ccsc1NC(=O)CCc1ccccc1,?,0,15.1µM,?,?,12.6µM
OC(COCc1ccc(Cl)cc1)CN1CCN(CC(O)COCc2ccc(Cl)cc2)CC1 (stereo unspecified),0,0,0,20.6µM,0,0
O=S(=O)(Nc1cccc(-c2ccc(N3CCOCC3)nn2)c1)c1cc(C(F)(F)F)ccc1Cl,-,-,5.36µM,-,-,-
Cc1csc(NC(=O)c2cc(-c3ccncc3)nc3ccccc23)n1,0,0,?,?,0,0
COc1ccc(-n2c(C)cc(/C=C/c3nc(O)c([N+](=O)[O-])c(=O)[nH]3)c2C)cc1,0,0,?,0,0,0
Cc1ccc(C(=O)c2coc3ccc(O)cc23)cc1,?,?,1.1µM,?,0,-
CCCS(=O)(=O)N1CC(=O)N(c2ccc(C)c(Cl)c2)C(C)(C(=O)NC2CCCCCC2)C1 (stereo unspecified),-,-,0,-,-,-
CCCCCOC(=O)c1[nH]c2c(c1C)C(=O)C(C(=O)OC)C(C)C2 (stereo unspecified),0,0,11µM,0,?,0
c1ccc(-c2cn(C[C@H]3CC[C@H](Cn4cc(-c5ccccn5)nn4)O3)nn2)nc1,0,0,0,0,0,-
CCOc1ccc(NC(=O)c2nnn(CC(=O)Nc3ccccc3OC)c2N)cc1,0,0,2.69µM,?,0,0
NC(=O)c1cc2ccc(O)cc2oc1=Nc1ccccc1,0,?,0,2.31µM,0,0
O=C(c1cccs1)N1CCN(c2nc3ccccc3s2)CC1,0,?,0,0,0,-
O=C(Nc1cccc(C(=O)O)c1)/C(=C\c1ccc2c(c1)OCO2)NC(=O)c1ccccc1Cl,0,0,0,0,0,-
CN(C)S(=O)(=O)Oc1cccc(C(=O)Nc2cccc(Cl)c2)c1,0,?,13µM,?,?,?
COc1ccc(-c2csc(Nc3ccc(C)cn3)n2)cc1,0,0,0,0,0,-
CCOC(=O)/C(N=Nc1ccc(F)cc1)=C(/O)c1ccc([N+](=O)[O-])cc1,0,0,0,0,0,0
N/C(=N\OC(=O)CCCc1ccccc1)c1ccccc1Cl,?,0,6.7µM,0,0,-
CCN1C(=O)/C(=C2\C=Cc3cc(C)ccc3N2CC)OC1=S,0,0,0,0,0,0
CC1(C)CC(=O)c2c(O)cc(OCc3ccc([N+](=O)[O-])cc3)cc2O1,?,2.51µM,4.78µM,?,3.55µM,0
SMILES,ELG1 genotox,NPC1 promoter act,FLuc counter,ELG1 DNA repair,Rab9 promoter act,SMN2 splice up
CC1CCN(C(=O)CSCC(=O)Nc2nc(-c3cccs3)cs2)CC1,0,0,?,?,0,?
Cc1cc(C(=O)COC(=O)c2ccc(F)cc2F)c(C)n1C1CC1,?,2.5µM,0.38µM,?,2.8µM,-
OCCn1ccc(-c2ccccc2OCc2ccc(F)cc2)n1,0,0,0,0,0,-
CCN(CC)CC(=O)Nc1cccc(S(=O)(=O)N2CCCC2)c1,0,0,0,0,0,-
O=C(c1cc(-c2cccc(Cl)c2)nc2ccccc12)N1CCCC1,0,0,16.9µM,0,0,-
O=C1CC(N2CCc3ccccc32)C(=O)N1c1ccc(F)cc1 (stereo unspecified),0,0,0,0,0,0
CCOC(=O)c1c(C)[nH]c(C(=O)Cn2c(=O)c3c(ncn3CC)n(Cc3ccccc3)c2=O)c1C,0,0,0,21µM,0,0
O=C(Nc1nc(-c2ccc3c(c2)OCCO3)cs1)C1CCCC1,?,?,7.6µM,?,2.2µM,11µM
COc1ccc(NC(=O)C(=O)c2cn(CC(=O)N3CCCC3)c3ccccc23)cc1,?,0,12µM,?,0,-
CC(=O)Nc1ccc(SCC(=O)Nc2ccccc2-c2ccccc2)cc1,0,0,0,0,0,0
COc1ccc(OCCSc2nnnn2C2CCCCC2)cc1,0,0,?,0,0,0
COc1ccc(NC(=O)N2CC[C@@]3(CCCN(C(=O)c4csnn4)C3)C2)cc1,-,-,-,-,-,0
CN(N=Nc1ccc([N+](=O)[O-])cc1)c1ccccc1,?,4µM,5.4µM,?,?,20µM
COc1ccc(C2Nc3ccccc3C(=O)N2Cc2ccco2)cc1COc1ccccc1F (stereo unspecified),0,0,0,18µM,0,0
Cc1nn(-c2ccccc2)c2nc(C3CC3)cc(C(=O)Nc3cccc(F)c3)c12,-,-,0,-,-,-
CCOC(=O)c1ccc(N2Cc3ccccc3C2=NC(=O)c2cccs2)cc1,?,0,?,?,0,0
CC(C)[C@@H](CC(=O)N[C@@H]1CCNC[C@H]1C(=O)N[C@H](CC(=O)N[C@@H](CCC(=O)O)CC(=O)O)Cc1c[nH]c2ccccc12)NC(=O)C[C@H](CO)NC(=O)[C@@H]1CCCC[C@H]1N,-,-,-,-,-,0
CN(C)/C=C1/Sc2ccccc2C1=O,0,0,?,?,0,0
COc1ccc(-c2cn3ccc4ccccc4c3n2)cc1,1.16µM,?,0.953µM,?,?,3.16µM
Cc1csc(N(C(=O)c2cccc(S(=O)(=O)N3CCCC3)c2)c2ccccc2)n1,0,0,0,20.6µM,0,0
C=CCNc1ncnc2c1[nH]c1ccc(Cl)cc12,?,0,12µM,0,0,0
COc1ccc(Nc2nc(-c3ccccc3)c3ccccc3n2)cc1,0,0,0,?,0,0
CCOc1ccc(S(=O)(=O)N2CCCC(C(=O)NCC3CCCO3)C2)cc1Cl (stereo unspecified),0,0,0,0,0,-
CC(C)(C)C(=O)Nc1ccc(-c2cc3cc(Cl)ccc3o2)cc1,?,?,0.19µM,?,0.32µM,-
O=C(Nc1ccc(NC(=O)C2CC2)cn1)c1ccccc1,?,0.32µM,2.7µM,?,0.35µM,-
CCCCCCCCCCC(=O)Nc1cccnc1,0,0,0,0,0,-
COc1cccc(Cn2cccc(NC(=O)Nc3ccccc3C)c2=O)c1,0,0,0,0,0,-
